Test systems include SK-MEL-2 melanoma; EKVX NSCLC; SN12C renal; UO-31 renal; TK-10 renal; ACHN renal; CAKI-1 renal; A498 renal; CCRF-CEM leukemia; MOLT-4 leukemia; SR leukemia; RPMI-8226 leukemia; OVCAR-8 ovarian; OVCAR-5 ovarian; OVCAR-4 ovarian; SK-OV-3 ovarian; IGROV1 ovarian; OVCAR-3 ovarian; HS 578T breast; NCI/ADR-RES ovarian.
Common to all, as to test: NCI-60 one-dose screen, 48 h (100 = growth as untreated, 0 = no growth, -100 = all killed)
Settings in all cases: 10 µM unless noted

About 83,000 compounds went through this panel and 20% of them were active in at least one assay; those are over-represented in the sample as a whole.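 Compound tested at a single concentration for 48 hours in 96-well plates; a percent growth value below 10 was scored as active.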 A number with no mark means an inactive call. Active and inactive are the calls of the source.

Take `Oc1ccc(F)c(Nc2nc(SCCN3CCOCC3)nc3c2cnn3CC(Cl)c2ccc(Br)cc2)c1` (stereo not given): the growth was 33.5% in the experiment with SK-MEL-2 melanoma; 30% in the experiment on EKVX NSCLC; 32.3% in the experiment with SN12C renal; 16.9% in the experiment on UO-31 renal; 68.6% with TK-10 renal; 16.5% in the experiment on ACHN renal. Besides, the growth was 24% with CAKI-1 renal; 63.1% in the experiment with A498 renal; -3.71% (active) in the experiment on CCRF-CEM leukemia; 6.17% (active) with MOLT-4 leukemia; -2.59% (active) in the experiment with SR leukemia; 1.15% (active) in the experiment on RPMI-8226 leukemia. Further, the growth was 20.2% with OVCAR-8 ovarian; 40.5% in the experiment on OVCAR-5 ovarian; 31.9% in the experiment on OVCAR-4 ovarian; 64.2% in the experiment with SK-OV-3 ovarian; 12.5% in the experiment on IGROV1 ovarian; 25.8% in the experiment on OVCAR-3 ovarian. Besides, the growth is -23.9% (active) in the experiment with HS 578T breast and 16.4% in the experiment with NCI/ADR-RES ovarian.
For `O=C(NNC(=O)c1ccc(OCc2nc3ccc(Cl)cc3[nH]2)cc1)Nc1ccc(Cl)c(Cl)c1`, the growth in the experiment with SK-MEL-2 melanoma was 72.7%; in the experiment on EKVX NSCLC, 91.9%; in the experiment with SN12C renal, 76.7%; in the experiment with UO-31 renal, 84.7%; in the experiment with TK-10 renal, 110%; in the experiment with ACHN renal, 106%. Further, the growth is 91.8% in the experiment with CAKI-1 renal; 182% with A498 renal; 88.5% in the experiment with CCRF-CEM leukemia; 94% in the experiment with MOLT-4 leukemia; 69.3% in the experiment with SR leukemia; 102% in the experiment with RPMI-8226 leukemia. Further, the growth in the experiment with OVCAR-8 ovarian is 24%; in the experiment with OVCAR-5 ovarian, 83.8%; in the experiment on OVCAR-4 ovarian it was 64.5%; in the experiment with SK-OV-3 ovarian, 77.1%; in the experiment with IGROV1 ovarian, 84.5%; in the experiment on OVCAR-3 ovarian, 82.7%. The figures for the growth in the experiment on HS 578T breast and in the experiment on NCI/ADR-RES ovarian were 81.9% and 94.1%, respectively.
For `FC(F)(F)c1cc2c(Cl)ncnc2n1CCN1CCCCC1`, the growth was -16% (active) in the experiment on SK-MEL-2 melanoma; 72% with EKVX NSCLC; 59.7% in the experiment with SN12C renal; -96.3% (active) with UO-31 renal; 105% in the experiment with TK-10 renal; -22.5% (active) in the experiment on ACHN renal. Also, the growth in the experiment on CAKI-1 renal is 21.3%; in the experiment with A498 renal, 113%; in the experiment with CCRF-CEM leukemia, 4.18% (active); with MOLT-4 leukemia it was -14.3% (active); in the experiment on SR leukemia, -50.9% (active); with RPMI-8226 leukemia, 102%. The growth with OVCAR-8 ovarian was 14.8%; with OVCAR-5 ovarian it was 95%; in the experiment with OVCAR-4 ovarian, 13.5%; with SK-OV-3 ovarian it was 97.2%; in the experiment on IGROV1 ovarian, -84.8% (active); in the experiment on OVCAR-3 ovarian, -21.7% (active). Also, the growth was 56.3% with HS 578T breast and 79% with NCI/ADR-RES ovarian.
`Cc1ccc(Cl)cc1NC(=O)Nc1nc2ccc([N+](=O)[O-])cc2s1`: the growth in the experiment on SK-MEL-2 melanoma was -47.1% (active); in the experiment with EKVX NSCLC, -0.784% (active); in the experiment on SN12C renal, -25.7% (active); in the experiment with UO-31 renal it was -16.3% (active); with TK-10 renal, 2.13% (active); in the experiment on ACHN renal it was -19.8% (active). The growth in the experiment on CAKI-1 renal was -26% (active); in the experiment with A498 renal, -21.7% (active); in the experiment with CCRF-CEM leukemia, 3.14% (active); in the experiment on MOLT-4 leukemia, 6.23% (active); with SR leukemia, 1.31% (active); in the experiment on RPMI-8226 leukemia, -18.7% (active). For the same compound, the growth in the experiment with OVCAR-8 ovarian is 1.61% (active); in the experiment on OVCAR-5 ovarian, 2.15% (active); with OVCAR-4 ovarian, 7.05% (active); in the experiment with SK-OV-3 ovarian, -28.6% (active); in the experiment with IGROV1 ovarian, 8.2% (active); with OVCAR-3 ovarian, 2.64% (active). For the same compound, the results for the growth in the experiment on HS 578T breast and with NCI/ADR-RES ovarian were -13.9% (active) and -17.1% (active), respectively.
Consider `CCOc1ccccc1[C@H]1C(C(=O)c2ccc(Cl)cc2)C2(N[C@@H]1c1ccccc1)C(=O)Nc1ccc(Br)cc12` (stereo not given in full), for which the growth in the experiment on SK-MEL-2 melanoma was -66.8% (active); in the experiment on EKVX NSCLC it was 3.88% (active); in the experiment with SN12C renal, -86.6% (active); in the experiment on UO-31 renal it was 5.4% (active); in the experiment with TK-10 renal it was 27%; with ACHN renal, 1.27% (active). Also, the growth is 7.21% (active) with CAKI-1 renal; -22.5% (active) with A498 renal; 4.88% (active) with CCRF-CEM leukemia; -23.2% (active) with MOLT-4 leukemia; -45.6% (active) in the experiment on SR leukemia; 5.23% (active) in the experiment on RPMI-8226 leukemia. Also, the growth in the experiment with OVCAR-8 ovarian was 12.1%; in the experiment on OVCAR-5 ovarian, -20.8% (active); with OVCAR-4 ovarian, 13.7%; in the experiment with SK-OV-3 ovarian, 24.4%; in the experiment with IGROV1 ovarian, 1% (active); in the experiment with OVCAR-3 ovarian it was -4.84% (active). Besides, the growth with HS 578T breast was -5.81% (active); in the experiment on NCI/ADR-RES ovarian, -46.7% (active).
In the case of `c1n[nH]cc1-c1nc2ccc3[nH]ncc3c2c2c1CC1(CCOCC1)CC2`, the growth with SK-MEL-2 melanoma was 24.5%; in the experiment with EKVX NSCLC, 55.3%; with SN12C renal, 28.8%; in the experiment with UO-31 renal, 55.4%; in the experiment with TK-10 renal, 29.2%; in the experiment on ACHN renal, 22.1%. In addition, the growth is 4.86% (active) in the experiment on CAKI-1 renal; -3.86% (active) in the experiment on A498 renal; 19.3% with CCRF-CEM leukemia; 22.2% with MOLT-4 leukemia; 2.94% (active) with SR leukemia; 49.8% in the experiment with RPMI-8226 leukemia. For the same compound, the growth in the experiment with OVCAR-8 ovarian is 35.4%; in the experiment on OVCAR-5 ovarian, 87.7%; in the experiment on OVCAR-4 ovarian it was 70.2%; in the experiment with SK-OV-3 ovarian, -0.483% (active); in the experiment on IGROV1 ovarian it was 61.2%; in the experiment with OVCAR-3 ovarian it was 52.5%. In addition, the growth in the experiment with HS 578T breast is 5.29% (active); in the experiment on NCI/ADR-RES ovarian, 96.5%.
In the case of `COc1ccc(N=Nc2c(N)nn3c(-c4ccc(F)cc4)ccnc23)cc1`, the growth with SK-MEL-2 melanoma is 102%; in the experiment with EKVX NSCLC, 80.4%; in the experiment on SN12C renal, 89%; with UO-31 renal it was 99.6%; in the experiment on TK-10 renal it was 106%; with ACHN renal, 110%. The growth is 94.5% in the experiment with CAKI-1 renal; 108% in the experiment with A498 renal; 59.9% in the experiment on CCRF-CEM leukemia; 85.5% in the experiment with MOLT-4 leukemia; 3.18% (active) in the experiment on SR leukemia; 95.5% in the experiment on RPMI-8226 leukemia. Moreover, the growth in the experiment with OVCAR-8 ovarian is 73.1%; in the experiment with OVCAR-5 ovarian, 80%; with OVCAR-4 ovarian, 26.1%; in the experiment on SK-OV-3 ovarian, 113%; with IGROV1 ovarian, 99.9%; with OVCAR-3 ovarian, 79.6%. The growth is 107% in the experiment on HS 578T breast and 74.3% in the experiment with NCI/ADR-RES ovarian.
In the case of `CC[C@]12C=CCN3CC[C@]4(C(=C(C(=O)OC)C1)Nc1cc(OC)c([C@@H]5[C@H]6O[C@H]6[C@@]6(CC)CC(C(=O)OC)=C7Nc8cc(OC)ccc8[C@@]78CCN5[C@@H]68)cc14)[C@@H]32`, the growth is 83.1% in the experiment on SK-MEL-2 melanoma; 51.7% in the experiment on EKVX NSCLC; 50% in the experiment with SN12C renal; 69.5% in the experiment with UO-31 renal; 72.5% with TK-10 renal; 44% in the experiment on ACHN renal. In addition, the growth with CAKI-1 renal was 43.4%; with A498 renal, 141%; in the experiment with CCRF-CEM leukemia, 30.8%; in the experiment with MOLT-4 leukemia it was 18.4%; in the experiment with SR leukemia, 5.93% (active); in the experiment with RPMI-8226 leukemia, 24.2%. Besides, the growth in the experiment on OVCAR-8 ovarian was 53.1%; in the experiment with OVCAR-5 ovarian, 93.2%; in the experiment on OVCAR-4 ovarian, 59.8%; with SK-OV-3 ovarian it was 116%; in the experiment with IGROV1 ovarian, 64%; in the experiment with OVCAR-3 ovarian, 55.8%. Further, the figures for the growth in the experiment with HS 578T breast and in the experiment with NCI/ADR-RES ovarian were 87.2% and 80.8%, respectively.

Source of the values: PubChem BioAssay (NCI).
